Compound activity from PubChem BioAssay.
SMARCA2 activ: SMARCA2 (BRM) function activators, primary screen, cell-based, luminescence, high throughput; MG213 cells, MMTV-luciferase reporter, dexamethasone, overnight; activation, % at 9.1 µM; hit rate 1% among 370,000; AID 652017, 2013; in the data active = activation above about 7.8%
HIF act: HIF pathway transcriptional activators, primary screen, cell-based, U2OS HRE-luciferase, luminescence; AID 1910, 2009; hit rate 0.32% among 300,000; activation, % at 7.5 µM (by protocol); U2OS HRE-luciferase reporter; normalized: DMSO 0%, desferrioxamine 100%;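 active = mean activation of at least 10% of the iron chelator positive control signal, with at least half of replicates also reaching 10%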
FXN GAA850 act: FXN promoter activators, primary screen, cell-based, luciferase luminescence, HEK293 lucGAA850; HEK293 lucGAA850 FXN promoter luciferase reporter, 24 h; percent of 10 µM SAHA response; hit rate 0.56% among 360,000; activation, % at 6 µM;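 active = activation above the average of all compounds screened plus 3 SD, cutoff fixed separately per campaign, cut at about 7.5% in these data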
Hsp70 activator: Hsp70 transcriptional activators, primary screen, cell-based, HeLa, Hsp70 promoter luciferase, luminescence, 10 µM. HeLa Hsp70 promoter luciferase reporter; scaled: vehicle 0, proteasome-inhibitor control 100%. activation, % at 10 µM. hit rate 0.04% among 200,000;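 active = activation above the mean across all tested compounds plus 3 SD, cutoff set per campaign, cut at about 5.5% in these data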
GalR3 antag: GalR3 antagonists in HEK293 cells, primary screen, cell-based, fluorescence readout. Galanin receptor type 3 (Homo sapiens), O60755. HEK293 GalR3-CNG cAMP membrane potential fluorescence; galR3 body fused to GalR1 C-terminus. inhibition, % at 3 µM. hit rate 0.44% among 360,000;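 active = inhibition above the screen-wide average plus 3 SD, cut at about 13% in these data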;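 also: forskolin and galanin both at EC90 stimulate the cells; cAMP rise reported by CNG channel membrane potential dye signal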
Target sequence (O60755 1-299 limits assumed): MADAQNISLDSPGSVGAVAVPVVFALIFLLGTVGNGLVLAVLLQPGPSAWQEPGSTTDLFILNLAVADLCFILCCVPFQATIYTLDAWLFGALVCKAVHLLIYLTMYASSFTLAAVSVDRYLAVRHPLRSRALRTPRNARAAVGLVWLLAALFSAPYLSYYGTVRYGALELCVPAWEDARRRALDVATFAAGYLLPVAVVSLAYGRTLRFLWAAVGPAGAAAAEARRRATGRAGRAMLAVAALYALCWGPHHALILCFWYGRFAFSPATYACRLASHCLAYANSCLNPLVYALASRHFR
GalR3 conf: GalR3 antagonist hit confirmation, cell-based, fluorescence, triplicate; inhibition, % at 3 µM; HEK293 GalR3 CNG cAMP biosensor, membrane potential fluorescence; galR3 fused to GalR1 carboxy tail; challenged with forskolin and galanin at EC90; hit rate 59% among 1,600; shares compounds with GalR3 antag;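 active = inhibition above the primary screen's cutoff, the mean inhibition of all screened compounds plus 3 SD, cut at about 13% in these data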
HEK-CNG parental: nonspecific cAMP agonists in parental HEK-CNG cells, counter-screen for GalR3 antagonist project, cell-based, fluorescence, high throughput; shares compounds with GalR3 antag; HEK293-CNG parental cells, cAMP membrane potential fluorescence; normalised: DMSO wells 0%, forskolin wells 100%; AID 652268, 2013; activation, % at 3 µM; hit rate 10% among 1,600; in the data active = activation above about 1.3%
A number is an active result; - = inactive; . = no result shown; ! = not active in a repeat. This is a sample that favours compounds with a hit; in the whole collection about 2.2% have one here.

SMILES	SMARCA2 activ	HIF act	FXN GAA850 act	Hsp70 activator	GalR3 antag	GalR3 conf	HEK-CNG parental
CN(Cc1ccco1)C(=O)CN1C(=O)C2(OCCCO2)c2ccccc21	-	.	.	.	.	.	.
O=C(NC1CCCCC1c1ccccc1)c1ccccc1 (stereo not given)	-	.	-	.	16	-	-
Cc1cccc(-c2cccc3c4c([nH]c23)[C@@H]2C[C@H](N(C)C(=O)C3CCCCC3)[C@H]([C@H](C)O)CN2CC4)c1	-	.	.	.	.	.	.
O=C(COC(=O)/C=C/c1cccc(Cl)c1)Nc1ccc2[nH]c(=O)[nH]c2c1	-	-	-	.	35	44	6.9
COc1ccc(-c2cn(-c3ccccc3)c3[n+]2CCS3)cc1	-	-	-	-	16!	-	-
CCN(CC)S(=O)(=O)c1ccc(Cl)c(NC(=O)COC(=O)c2cccn2C)c1	-	-	-	-	65	-	-
CN(C)S(=O)(=O)Oc1cccc(C(=O)Nc2ccc(Cl)cc2)c1	-	-	-	-	28	51	-
O=C(Nc1ccc(F)cc1)OCc1cn(Cc2ccccc2Cl)nn1	-	.	.	.	.	.	.
COc1ccc(COC(=O)C2=C(C)NC(=O)NC2c2cc(Br)c(O)c(OC)c2)cc1 (stereo not given)	-	-	-	.	29	35	-
COC(=O)[C@]12C[C@H](CC(=O)NCc3cccc(C(F)(F)F)c3)C(=O)N(Cc3ccco3)C1=C[C@H](COCc1ccccc1)O[C@@H]2C	-	.	.	.	.	.	.
COc1ccc(CCNc2c(C)c(C)nc3ncnn23)cc1	-	-	-	-	90	90	-
Cc1cc(OCC(=O)Nc2ccncc2)cc(C)c1Br	-	-	-	-	65	62	-
O=C(C1CCN(c2ncnc3c2sc2cccc(F)c23)CC1)N1CCOCC1	-	-	-	-	-	.	.
COC(=O)C1CN(C2CC2)CCS(=O)(=O)N1Cc1cn(Cc2ccc(F)cc2)nn1 (stereo not given)	-	.	.	.	.	.	.
O=S1(=O)c2ccc(Br)cc2OC[C@@H](Cc2ccccc2)N1Cc1cn(CCC2OCCO2)nn1	-	.	.	.	.	.	.
C[C@@H]1COc2cc(N3CCSCC3)ccc2S(=O)(=O)N1C	-	.	.	.	.	.	.
COc1ccc(Nc2nc(-c3ccccc3)nc3ccccc23)c(OC)c1	-	-	-	-	-	.	.
CCCCn1cnc2c(SCc3ccc(Cl)cc3)nc(N)nc21	-	.	-	.	-	.	.
COc1ccc(CCC(=O)OCC(=O)Nc2sccc2C(N)=O)cc1OC	-	.	-	.	99	92	-
COc1ccc(-c2ccc(SCC(=O)NC3CCCC3)nn2)cc1	-	.	-	.	-	.	.
CN1[C@@H](Cc2ccccc2)COc2cc(N3CCCC3)ccc2S1(=O)=O	-	.	.	.	.	.	.
C=CCN1[C@H](CC(C)C)COc2cccc(N3CCSCC3)c2S1(=O)=O	-	.	.	.	.	.	.
CCOc1cccc(-c2nn3c(-c4cccc(C)c4)nnc3s2)c1	-	.	.	.	.	.	.
COc1ccccc1NC(=O)OC1CCC12CCCCC2 (stereo not given)	-	.	.	.	.	.	.
COc1cc(/C=N/n2cnnc2)ccc1OCc1ccc(C)cc1	-	-	-	-	58.8	43.5	-
SMILES	SMARCA2 activ	HIF act	FXN GAA850 act	Hsp70 activator	GalR3 antag	GalR3 conf	HEK-CNG parental
Cc1cccc(-n2c(Cn3nc(C)c([N+](=O)[O-])c3C)n[nH]c2=S)c1	-	-	-	-	17.0	-	-
O=C(COC(=O)c1ccc([N+](=O)[O-])s1)NC(c1ccccc1)c1ccccc1	-	-	-	-	22	-	-
CCCC[C@H]1C2CC(OC(=O)Nc3ccc(Cl)cc3)C(C2)[C@H]2CCCCN21 (stereo not given in full)	-	.	.	.	.	.	.
O=C(Nc1cccc(S(=O)(=O)c2cccc(NC(=O)c3ccco3)c2)c1)c1ccco1	-	-	-	.	41	45	-
Cc1nc2cc(NC(=O)N3CCC(c4ccccc4)C3)ccc2n1C (stereo not given)	-	-	-	-	31	-	-
NS(=O)(=O)c1cc(C(=O)OC2CCOC2=O)ccc1Cl (stereo not given)	-	-	-	.	-	.	.
COc1ccc(Br)cc1S(=O)(=O)N1CCN=C1c1ccccc1	-	-	-	.	-	.	.
CC1(c2nnnn2-c2ccc(F)cc2)CCCC(=O)N1CCc1c[nH]c2ccccc12 (stereo not given)	-	.	.	.	.	.	.
CCOC(=O)Nc1cc(=O)c([N+](=O)[O-])c(N)[nH]1	-	.	.	.	-	.	.
C#Cc1ccc(NC(=O)C2(C)CCN2C(=O)Cc2ccc(C(C)(C)C)cc2)cc1 (stereo not given)	-	.	-	.	27	94	-
Cc1ccc(S(=O)(=O)N2CCOCC2)cc1C(=O)OCC(=O)NC1CCCCC1	-	.	-	.	-	.	.
Cc1cc(N/N=C/c2ccccc2O)c2ccccc2n1	-	-	-	.	-	.	.
CCCCn1c(=O)[nH]c(=O)c2c1nc(Cn1ncc(Cl)c(Cl)c1=O)n2CCC	-	-	-	.	23	20	-
Cc1ccc(/C=N\NC(=O)COc2ccc(C)cc2[N+](=O)[O-])cc1	-	-	-	-	13	-	-
CCCCCCCCN1C(=O)[C@@H](CC(=O)NCCC(C)C)C[C@@]2(C(=O)OC)C1=C[C@H](COCc1ccccc1)O[C@@H]2C	-	.	.	.	.	.	.
CCN(CC)S(=O)(=O)c1ccc(Cl)c(NC(=O)COC(=O)c2ccc(O)cc2)c1	-	-	-	-	-	.	.
NC(=O)NCCC1=CCCCC1	-	-	-	-	-	.	.
COc1ccc(CCNc2ccc(N3C(=O)CC(C)C3=O)cc2[N+](=O)[O-])cc1OC (stereo not given)	-	-	-	-	59	104	-
COC(=O)c1ccc(C2=NOC(C)(c3sc(-c4ccccc4)nc3C)C2)cc1 (stereo not given)	-	-	-	.	.	32	1.5
CCOc1ccc(-n2c(SCC(=O)Nc3ccc(OCc4ccccc4)cc3)nnc2-c2ccc(Cl)cc2)cc1	-	.	.	.	.	.	.
COc1ccc(OCC(O)CNC(=O)c2ccc(OC)cc2)cc1 (stereo not given)	-	-	-	-	14	-	-
COc1ccc(CNC(=O)CCS(=O)(=O)c2ccc3c(c2)oc(=O)n3C)cc1	-	-	-	.	-	.	.
COC(=O)[C@]12C[C@H](CC(=O)N3CCCCC3)C(=O)N(Cc3ccco3)C1=C[C@H](C1CCCC1)O[C@@H]2C	-	.	.	.	.	.	.
Cc1nc2ccccc2n1Cc1ccc(Br)cc1	-	-	-	.	83	108	-
CN(CC(=O)Nc1ccccc1Cl)C(=O)COC(=O)c1ccc(Cl)nc1	-	-	-	.	-	.	.
O=C(CCNC(=O)c1ccccc1Cl)NCCCSc1ccccc1	-	.	-	.	-	.	.
